Test results from ChEMBL document CHEMBL2218924, “A broad activity screen in support of a chemogenomic map for kinase signalling research and drug discovery” (Biochem J, 2013).

Tests used:
[1] = target: G protein-coupled receptor kinase 5 (Homo sapiens) (UniProt P34947); settings: at 1 µM
[2] = target: G protein-coupled receptor kinase 6 (Homo sapiens) (UniProt P43250); settings: at 1 µM
Chain of G protein-coupled receptor kinase 6 (Homo sapiens) (P43250 whole entry, looked up): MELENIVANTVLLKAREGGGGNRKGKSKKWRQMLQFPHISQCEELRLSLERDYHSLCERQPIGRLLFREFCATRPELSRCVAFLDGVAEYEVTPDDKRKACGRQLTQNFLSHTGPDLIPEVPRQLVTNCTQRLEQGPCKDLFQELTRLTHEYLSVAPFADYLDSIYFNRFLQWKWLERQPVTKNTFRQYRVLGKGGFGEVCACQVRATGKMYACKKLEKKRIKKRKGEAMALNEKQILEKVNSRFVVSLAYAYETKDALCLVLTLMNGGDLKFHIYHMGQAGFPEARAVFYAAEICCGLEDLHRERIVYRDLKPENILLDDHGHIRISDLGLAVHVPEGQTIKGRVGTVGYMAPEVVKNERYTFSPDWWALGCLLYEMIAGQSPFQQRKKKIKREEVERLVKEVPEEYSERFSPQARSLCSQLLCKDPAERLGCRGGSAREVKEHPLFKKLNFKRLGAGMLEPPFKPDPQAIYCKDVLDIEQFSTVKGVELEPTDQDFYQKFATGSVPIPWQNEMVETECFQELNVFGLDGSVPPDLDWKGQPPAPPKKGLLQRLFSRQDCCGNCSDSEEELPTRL

Chain of G protein-coupled receptor kinase 5 (Homo sapiens) (P34947 whole entry, looked up): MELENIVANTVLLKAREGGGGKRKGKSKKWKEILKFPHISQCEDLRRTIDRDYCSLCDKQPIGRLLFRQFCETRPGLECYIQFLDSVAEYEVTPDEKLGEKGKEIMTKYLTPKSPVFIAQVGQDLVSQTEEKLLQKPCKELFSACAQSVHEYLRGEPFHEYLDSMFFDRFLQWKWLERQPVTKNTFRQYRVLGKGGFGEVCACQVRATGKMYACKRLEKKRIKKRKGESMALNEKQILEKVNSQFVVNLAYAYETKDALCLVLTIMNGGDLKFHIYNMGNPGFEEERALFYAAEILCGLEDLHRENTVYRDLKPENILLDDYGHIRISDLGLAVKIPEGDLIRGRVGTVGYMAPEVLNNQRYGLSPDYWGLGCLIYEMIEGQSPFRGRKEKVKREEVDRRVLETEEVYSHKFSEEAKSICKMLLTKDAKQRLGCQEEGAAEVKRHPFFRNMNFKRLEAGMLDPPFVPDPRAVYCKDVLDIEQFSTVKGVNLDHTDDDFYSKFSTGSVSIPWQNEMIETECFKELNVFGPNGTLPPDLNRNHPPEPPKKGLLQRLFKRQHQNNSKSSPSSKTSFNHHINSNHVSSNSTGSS

| Structure (SMILES) | residual activity [1] | residual activity [2] |
| --- | --- | --- |
| CCOc1cc2ncnc(Nc3cccc(Br)c3)c2cc1OCC | 97% | 100% |
| CC(C)[C@H](CO)Nc1nc(Nc2cc(N)cc(Cl)c2)c2ncn(C(C)C)c2n1 | 89% | 90% |
| Nc1n[nH]c2nnc(-c3c(-c4ccccc4)nn4ccccc34)cc12 | 93% | 87% |
| CCCCc1c(-c2ccc(O)cc2)[nH]c2nccnc12 | 93% | 98% |
| COc1ccc(S(=O)(=O)N(CCO)c2ccccc2CN(C)C/C=C/c2ccc(Cl)cc2)cc1 | 97% | 91% |
| O=C(Nc1cccc(Nc2nccc(Nc3cccc(C(F)(F)F)c3)n2)c1)C1CC1 | 94% | 99% |
| O=C1NC(=O)/C(=C/c2ccc3c(c2)OC(F)(F)O3)S1 | 92% | 93% |
| O=C(O)c1ccc2c3c1cccc3c(=O)n1c3ccccc3nc21 | 95% | 100% |
| Oc1n[nH]c2nnc(-c3c(-c4ccccc4)nn4ccccc34)cc12 | 87% | 83% |
| COc1cc2ncnc(N3CCN(C(=O)Nc4ccc(Oc5ccccc5)cc4)CC3)c2cc1OC | 95% | 85% |
| COc1ccc(OC)c2c(=S)c3ccccc3[nH]c12 | 94% | 98% |
| Nc1ncnc2c1c(-c1ccc(Oc3ccccc3)cc1)cn2C1CCCC1 | 103% | 92% |
| CCN(CC)CCNC(=O)c1c(C)[nH]c(/C=C2\C(=O)Nc3ccc(Cl)cc32)c1C | 68% | 68% |
| COc1cc2ncnc(Nc3ccc(O)c(Br)c3)c2cc1OC | 89% | 85% |
| COc1cc2ncnc(Nc3ccc(NC(=O)c4ccccc4)cc3)c2cc1OC | 105% | 111% |
| c1ccc(-c2n[nH]c3c2oc2ccccc23)cc1 | 91% | 99% |
| COc1cc2nccc(Oc3ccc(NC(=S)NC(=O)c4ccccc4C)cc3)c2cc1OC | 98% | 87% |
| O=c1c(-c2ccc(F)cc2)c(-c2ccncc2)[nH]n1-c1ccc(Cl)cc1 | 101% | 99% |
| CCN(CC)CCCCN1c2ccccc2Oc2ccc(Cl)cc21 | 107% | 102% |
| Oc1ccc(-c2nc(-c3ccc(F)cc3)c(-c3ccncc3)[nH]2)cc1 | 109% | 109% |

| Structure (SMILES) | residual activity [1] | residual activity [2] |
| --- | --- | --- |
| Cn1cc(/C=C2\C(=O)Nc3ccc(S(N)(=O)=O)cc32)c2ccccc21 | 62% | 96% |
| CO[C@H]1C[C@@H]2CC[C@@H](C)[C@@](O)(O2)C(=O)C(=O)N2CCCC[C@H]2C(=O)O[C@H]([C@H](C)C[C@@H]2CC[C@@H](O)[C@H](OC)C2)CC(=O)[C@H](C)/C=C(\C)[C@@H](O)[C@@H](OC)C(=O)[C@H](C)C[C@H](C)/C=C/C=C/C=C/1C | 95% | 89% |
| C[C@@H](N)[C@H]1CC[C@H](C(=O)Nc2ccncc2)CC1 | 92% | 106% |
| N#C/C(=C(\N)Sc1ccc(N)cc1)c1ccccc1C(F)(F)F | 97% | 86% |
| O=[N+]([O-])c1ccc(-c2nc(-c3ccc(F)cc3)c(-c3ccncc3)[nH]2)cc1 | 101% | 102% |
| Cn1nc2c3c(cccc31)C(=O)c1ccccc1-2 | 102% | 93% |
| Nc1ccc2ncnc(NCCc3ccc(Oc4ccccc4)cc3)c2c1 | 104% | 105% |
| COc1ccc(C(=O)Nc2sc3c(c2C(N)=O)CCCC3)cc1OC | 91% | 90% |
| COc1cccc(-c2cc(=O)c3ccccc3o2)c1N | 100% | 99% |
| O=C1NC(=O)c2c1c1c3ccccc3[nH]c1n1cncc21 | 83% | 82% |
| Nc1n[nH]c2nc3ccccc3nc12 | 98% | 93% |
| O=C1c2ccccc2-[n+]2ccc3c([nH]c4ccccc43)c21 | 91% | 88% |
| Cc1nc(-c2ccccc2)c(-c2ccncc2)o1 | 104% | 103% |
| Oc1ccc(Nc2nc(-c3ccc(Cl)cc3)cs2)cc1 | 102% | 103% |
| CN(C)c1ccc(/C=C2\C(=O)Nc3ccccc32)cc1 | 91% | 97% |
| COc1cc2ncnc(Nc3ccc(Oc4ccccc4)cc3)c2cc1OC | 90% | 93% |
| c1ccc(-c2n[nH]cc2-c2ccnc3ccccc23)nc1 | 103% | 96% |
| Nc1ncnc2[nH]nc(Nc3ccc(F)cc3)c12 | 103% | 97% |
| CC(=O)c1ccc(N2CCOCC2)cc1O | 105% | 95% |
| CC(C)(C)c1nc2c3ccc(F)cc3c3c(=O)[nH]ccc3c2[nH]1 | 72% | 59% |

| Structure (SMILES) | residual activity [1] | residual activity [2] |
| --- | --- | --- |
| O=c1cc(N2CCOCC2)oc2c1ccc1ccccc12 | 103% | 96% |
| Cc1cc2ncc(-c3ccccc3)nc2cc1C | 106% | 95% |
| Cc1nc2cc3nc(-c4cccs4)cnc3cc2n1C | 113% | 103% |
| CC#CC(=O)Nc1cc2c(Nc3ccc(F)c(Cl)c3)ncnc2cn1 | 100% | 95% |
| CC(C)n1cnc2c(NCc3ccccc3)nc(NCCCO)nc21 | 101% | 96% |
| COc1ccc(CNc2nc(N(CCO)CCO)nc3c2ncn3C(C)C)cc1 | 89% | 95% |
| O=C1C(Cl)=C(N2C(=O)CCC2=O)C(=O)c2ccccc21 | 98% | 88% |
| NC(=O)c1ccc2[nH]c(-c3ccc(Oc4ccc(Cl)cc4)cc3)nc2c1 | 93% | 93% |
| O=C1NC(=O)/C(=C\c2ccc3nccnc3c2)S1 | 103% | 90% |
| NCCNc1ncc(C(N)=O)c(Nc2cccc(C(F)(F)F)c2)n1 | 105% | 100% |
| Oc1c2ccccc2c2c3c(cccc13)N=N2 | 84% | 87% |
| CC(C)c1nn(-c2c(Cl)cccc2Cl)c2nc(Cc3ccc(OCCO)cc3)[nH]c(=O)c12 | 101% | 96% |
| CNc1cc2c(Nc3cccc(Br)c3)ncnc2cn1 | 109% | 95% |
| NC(=O)Nc1sc(-c2ccc(F)cc2)cc1C(N)=O | 93% | 85% |
| CCC(=O)Nc1ccc2ncnc(Nc3cccc(Br)c3)c2c1 | 114% | 97% |
| O=C(Nc1cccc(Nc2cc(Nc3cccc(C(F)(F)F)c3)ncn2)c1)C1CC1 | 102% | 98% |
| O=c1cc(N2CCNCC2)oc2c(-c3ccccc3)cccc12 | 81% | 102% |
| O=c1c2ccccc2[nH]c(=S)n1CCN1CCC(=C(c2ccc(F)cc2)c2ccc(F)cc2)CC1 | 101% | 91% |
